Assay outcomes deposited in PubChem by The Scripps Research Institute Molecular Screening Center.
MsrA inhibitor – inhibits bovine methionine sulfoxide reductase A | inhibition, % at 15.5 µM | AID 651718 | hit rate 0.75% among 360,000 | purified bovine MsrA, absorbance read-out; in the data active = inhibition above about 4.5%;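 note: 0% = vehicle wells with enzyme and 100% = reference inhibitor wells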
KLK7 zymogen act – proKLK7 (human) activation, primary screen | purified proKLK7, EDANS-DABCYL substrate fluorescence; 100% is mature enzyme control, 0% vehicle | hit rate 0.9% among 370,000 | activation, % at 7 µM | AID 652039 | P49862;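 active = activation above the mean of all tested compounds plus 3 SD, computed per campaign excluding outliers beyond control limits, cut at about 13% in these data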
Target sequence (P49862 whole entry, looked up): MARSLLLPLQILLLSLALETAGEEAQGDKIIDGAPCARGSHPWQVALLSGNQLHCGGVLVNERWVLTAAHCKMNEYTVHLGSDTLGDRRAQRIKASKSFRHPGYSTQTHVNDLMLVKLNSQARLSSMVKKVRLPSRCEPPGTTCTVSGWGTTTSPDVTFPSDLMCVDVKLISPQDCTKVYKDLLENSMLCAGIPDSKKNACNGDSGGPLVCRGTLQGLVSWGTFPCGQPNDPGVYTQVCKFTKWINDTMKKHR
bovine MsrA act – activators of bovine methionine sulfoxide reductase A. purified bovine MsrA, absorbance read-out. activation, % at 10.6 µM. hit rate 0.3% among 360,000; in the data active = activation above about 7.5%;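 note: 0% = vehicle and 100% = reference activator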
SMARCA2 act – activators of SMARCA2 function; activation, % at 9.1 µM; hit rate 1% among 370,000; MG213 cells, MMTV-luciferase reporter, dexamethasone, overnight; in the data active = activation above about 7.8%;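 note: 0% = vehicle wells and 100% = reference activator wells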
SMARCA2 conf – SMARCA2 activation, confirmation screen; shares compounds with SMARCA2 act; MG213 cells, MMTV-luciferase with dexamethasone, luminescence, overnight; MG213 cells expressing E1A, Rb sequestered; DMSO wells 0%, reference activator 100%; activation, % at 9.1 µM; hit rate 30% among 3,500;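 active = activation above its plate's cutoff, the mean activation of tested wells plus 3 SD, cut at about 7.9% in these data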
GAL4-VP16 Luc – GAL4-VP16 reporter activation counter-screen. shares compounds with SMARCA2 act. HEK293 GAL4-VP16 pG5luc reporter, luciferase luminescence; scaled: DMSO wells 0%, SAHA wells 100%. activation, % at 9.1 µM. hit rate 41% among 3,500. AID 686939;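 active = activation above the solvent-only control well mean plus 3 SD, averaged across control plates, cut at about 5.2% in these data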
* marks the source's active call; other numbers are inactive results. Sampled rows, rich in hits. Any-hit rate of the full collection: about 2.8%.

What do the screens show for `CCCN(CCC)CCCNC(=S)Nc1ccc2nc(N3CCN(CC)CC3)cc(C)c2c1`?
MsrA inhibitor: 0; KLK7 zymogen act: 4; bovine MsrA act: -7; SMARCA2 act: 9.4*; SMARCA2 conf: 7; GAL4-VP16 Luc: 1

What do the screens show for `CC(C)CCn1c(Sc2nc3ccccc3o2)nc2c1c(=O)[nH]c(=O)n2C`?
MsrA inhibitor: -1; KLK7 zymogen act: -1; bovine MsrA act: -1; SMARCA2 act: 8.1*; SMARCA2 conf: 2; GAL4-VP16 Luc: 5

Results for Cc1ccccc1NC(=O)c1cccc(C(F)(F)F)c1 ?
MsrA inhibitor: 0; KLK7 zymogen act: 0; bovine MsrA act: -3; SMARCA2 act: 8.2*; SMARCA2 conf: 5; GAL4-VP16 Luc: 1

Results for CCC(=O)Nc1ccc(N2CCC(C)CC2)cc1 ?
MsrA inhibitor: 0; KLK7 zymogen act: 0; bovine MsrA act: -2; SMARCA2 act: 9.6*; SMARCA2 conf: 4; GAL4-VP16 Luc: 4

Results for Cc1cc2nc(-c3ccc(SCC(=O)N4CCN(C(=O)c5ccco5)CC4)nc3)[nH]c2cc1C ?
MsrA inhibitor: 3; KLK7 zymogen act: 0; bovine MsrA act: -11; SMARCA2 act: 10*; SMARCA2 conf: 9.2*; GAL4-VP16 Luc: 8.8*

What do the screens show for `Nc1cc(N)nc(SCCc2ccccc2)n1`?
MsrA inhibitor: 0; KLK7 zymogen act: 1; bovine MsrA act: -2; SMARCA2 act: 9.5*; SMARCA2 conf: 3; GAL4-VP16 Luc: 1

Results for ClCCn1cnc2c(SCc3ccccc3)ncnc21 ?
MsrA inhibitor: 0; KLK7 zymogen act: 0; bovine MsrA act: -3; SMARCA2 act: 8.0*; SMARCA2 conf: 4; GAL4-VP16 Luc: 5.2*

Results for CN(C)c1ccc(/C=C2\CCC/C(=C\c3ccccc3)C2=O)cc1 ?
MsrA inhibitor: 1; KLK7 zymogen act: 0; bovine MsrA act: -4; SMARCA2 act: -3

How did CCC(C)CNC(=O)c1oc(=O)c2ccccc2c1-c1ccc(C)cc1 (configuration not stated) do in these assays?
KLK7 zymogen act: 0; SMARCA2 act: -2

Results for Cc1occc1C(=O)N/N=C/C(Br)=C/c1ccccc1 ?
MsrA inhibitor: 2; KLK7 zymogen act: 0; bovine MsrA act: -2; SMARCA2 act: 14*; SMARCA2 conf: 8.2*; GAL4-VP16 Luc: 15*

What do the screens show for `COc1ccc(NC(=O)c2cc3cc(OC)ccc3oc2=O)cc1`?
MsrA inhibitor: 1; KLK7 zymogen act: 0; bovine MsrA act: -3; SMARCA2 act: -4

What do the screens show for `O=C(Cc1ccccc1)Nc1nc(-c2cccs2)cs1`?
MsrA inhibitor: 0; KLK7 zymogen act: 0; bovine MsrA act: -8; SMARCA2 act: 11*; SMARCA2 conf: 3; GAL4-VP16 Luc: 6.4*

Results for CCOc1ccc(S(=O)(=O)NCCCN2CCOCC2)c2ccccc12 ?
MsrA inhibitor: 0; KLK7 zymogen act: 0; bovine MsrA act: -1; SMARCA2 act: 2

Results for COc1ccc(C(=O)N2CCCC(c3cc(C(=O)NCc4ccc(F)cc4)no3)C2)cc1 (configuration not stated) ?
MsrA inhibitor: 1; KLK7 zymogen act: 0; bovine MsrA act: -6; SMARCA2 act: -3

What do the screens show for `COc1ccc(C2=NS(=O)(=O)N(C)C(C(=O)NCc3ccccc3)=C2)cc1OC`?
MsrA inhibitor: 2; KLK7 zymogen act: 1; bovine MsrA act: 0; SMARCA2 act: 0

Results for O=C(NC(=S)N1CCc2ccccc21)c1ccccc1Cl ?
MsrA inhibitor: 2; KLK7 zymogen act: 0; bovine MsrA act: -4; SMARCA2 act: -1

Results for O=C(CN(c1ccc(Br)cc1)S(=O)(=O)c1ccc(Cl)c([N+](=O)[O-])c1)NCC1CCCO1 (configuration not stated) ?
MsrA inhibitor: 0; KLK7 zymogen act: 1; bovine MsrA act: -3; SMARCA2 act: 2

What do the screens show for `CC(C)(C)OC(=O)N1CCC[C@@H]1C(=O)NCc1ccccc1`?
MsrA inhibitor: 0; KLK7 zymogen act: 0; SMARCA2 act: -1

What do the screens show for `O=C(N/N=C/c1ccccn1)c1ccncc1`?
MsrA inhibitor: -1; KLK7 zymogen act: 0; bovine MsrA act: -1; SMARCA2 act: 0

How did CN(C)c1ccc(C(=O)/C=C/c2ccccc2)cc1 do in these assays?
MsrA inhibitor: 0; KLK7 zymogen act: 0; bovine MsrA act: -2; SMARCA2 act: 10*; SMARCA2 conf: 8.6*; GAL4-VP16 Luc: 14*

Results for C/C(=N\NC(=O)Cc1c(C)[nH][nH]c1=O)c1ccc(Cl)c(Cl)c1 ?
MsrA inhibitor: 0; KLK7 zymogen act: 0; bovine MsrA act: -3; SMARCA2 act: 8.0*; SMARCA2 conf: 0; GAL4-VP16 Luc: 3

Results for O=C(NCCCCO)c1c(-c2ccccc2)oc2c1C(OCCCCCO)CCC2 (configuration not stated) ?
MsrA inhibitor: 2; KLK7 zymogen act: 0; bovine MsrA act: -12; SMARCA2 act: -5

How did O=S1(=O)CC(N2CCN(CCO)CC2)CN1Cc1ccc(F)cc1 (configuration not stated) do in these assays?
MsrA inhibitor: 0; KLK7 zymogen act: 0; bovine MsrA act: -7; SMARCA2 act: 8.1*; SMARCA2 conf: -4; GAL4-VP16 Luc: -1

Results for O=C(c1cnn2cccnc12)N1CCN(c2ccccc2)CC1 ?
MsrA inhibitor: 0; KLK7 zymogen act: 1; bovine MsrA act: 1; SMARCA2 act: 13*; SMARCA2 conf: 2; GAL4-VP16 Luc: 2

How did O=C(CSc1nnc(-c2cccnc2)n1-c1ccccc1)c1ccccc1Cl do in these assays?
KLK7 zymogen act: 1; SMARCA2 act: 8.6*; SMARCA2 conf: 2; GAL4-VP16 Luc: 1

What do the screens show for `COc1ccc(C(=O)NC(=O)Nc2cc(C)ccn2)cc1`?
MsrA inhibitor: 0; KLK7 zymogen act: 0; bovine MsrA act: -7; SMARCA2 act: 12*; SMARCA2 conf: 2; GAL4-VP16 Luc: 4

What do the screens show for `Cc1ccc(CSc2nnc(-c3ccc(NS(=O)(=O)c4ccccc4)cc3)o2)cc1`?
MsrA inhibitor: 0; KLK7 zymogen act: 0; bovine MsrA act: -2; SMARCA2 act: 11*; SMARCA2 conf: -2; GAL4-VP16 Luc: -1

What do the screens show for `CC(=O)N1CCN(CCN2C(C)=CC(=C(C#N)C#N)C=C2C)CC1`?
MsrA inhibitor: 3; KLK7 zymogen act: 0; bovine MsrA act: -11; SMARCA2 act: 0

How did CC1=NC2=CC=CC3=NC(C(Cl)(Cl)Cl)=NC(=N1)N23 do in these assays?
MsrA inhibitor: 1; KLK7 zymogen act: -1; SMARCA2 act: -4
